Source: PubChem BioAssay (NCATS)
“And” between values parts separate entries of the source, which are not always exact repeats. Identical values can stand only once. Records with an inconclusive call do not appear. The source made the active and inactive calls. Calls follow the shape of the dose curve; as a rule, active = well fitted curve in the direction sought with a large enough effect; inconclusive = small, poorly fitted or top-dose-only effect, or another doubt; inactive = no such curve, though single readings can be large; an effect the other way counts as inactive or inconclusive.

Experiments:
[1] = qHTS of pediatric cancer cell lines to identify multiple opportunities for drug repurposing: Primary screen for Rh18 cells (AID 1347102); also: nearly all actives have a fitted effect of over 65% in size; also: potency is read from the fitted curve at half-maximal effect
In short: (§1)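 Cells (500-1,000/well) rested 5 h, then received compounds for 48 h; metabolically active cells were measured by CellTiter-Glo luminescence. Final concentrations spanned up to 46 µM (MIPE, 11-point) or 0.59 nM-46 µM (NPC, 8-point) in primary screens, 11-point in follow-ups.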

[2] = qHTS of pediatric cancer cell lines to identify multiple opportunities for drug repurposing: Primary screen for RD cells (AID 1347104); also: nearly all actives have a fitted effect of over 55% in size; also: potency is read from the fitted curve at half-maximal effect
In short: (§2)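 Plated cells (500-1,000 per well, growth media) were allowed to settle for 5 hours, treated with compound dilutions for 48 hours, then lysed with CellTiter-Glo for 15 min at room temperature before luminescence reading.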

[3] = qHTS of pediatric cancer cell lines to identify multiple opportunities for drug repurposing: Primary screen for MG 63 (6-TG R) cells (AID 1347105); also: nearly all actives have a fitted effect of over 50% in size; also: potency is read from the fitted curve at half-maximal effect
In short: as §2

[4] = qHTS of pediatric cancer cell lines to identify multiple opportunities for drug repurposing: Primary screen for control Hh wild type fibroblast cells (AID 1347106);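 also: series mostly up to about 46 µM; a drop in luminescence marks cytotoxicity and a rise apparent proliferation; nearly all actives have a fitted effect of over 55% in size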
In short: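 Cells (500-1,000/well) in growth media were settled 5 h at 37 degrees C, then given compounds for 48 h. Viability was read as CellTiter-Glo luminescence. Primary runs used MIPE at 11 points (0.78 nM-46 µM) and NPC at 8 points (0.59 nM-46 µM); follow-ups used 11 points.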

[5] = qHTS of pediatric cancer cell lines to identify multiple opportunities for drug repurposing: Primary screen for Rh30 cells (AID 1347107); also: series mostly up to about 46 µM; nearly all actives have a fitted effect of over 75% in size
In short: as §1

[6] = qHTS of pediatric cancer cell lines to identify multiple opportunities for drug repurposing: Primary screen for Rh41 cells (AID 1347108); also: nearly all actives have a fitted effect of over 70% in size; also: potency is read from the fitted curve at half-maximal effect
In short: as §2

[7] = qHTS of pediatric cancer cell lines to identify multiple opportunities for drug repurposing: Confirmatory screen for A673 cells (AID 1347110);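 also: cells exposed to compound for 48 h before the viability read; nearly all actives have a fitted effect of over 65% in size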; also: potency is read from the fitted curve at half-maximal effect
In short: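 A673 cells at 500-1,000 cells/well were dosed 5 h after plating, in dilution series up to 46 uM final; primary runs used 8 or 11 points and confirmatory runs used 11 points. Viability was read by CellTiter-Glo luminescence after 48 h, against DMSO and 2.3 uM bortezomib controls.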

[8] = qHTS of pediatric cancer cell lines to identify multiple opportunities for drug repurposing: Confirmatory screen for SK-N-MC cells (AID 1347111);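 also: cells exposed to compound for 48 h before the readout; nearly all actives have a fitted effect of over 70% in size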; also: potency is read from the fitted curve at half-maximal effect
In short: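 Seed 500-1,000 cells/well; rest 5 h at 37 degrees C. Pin-transfer compounds, 11-point titration. Incubate 48 h. Add CellTiter-Glo, 15 min RT, read luminescence.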

[9] = qHTS of pediatric cancer cell lines to identify multiple opportunities for drug repurposing: Confirmatory screen for DAOY cells (AID 1347114); also: nearly all actives have a fitted effect of over 65% in size; also: potency is read from the fitted curve at half-maximal effect
In short: (§3)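 Viability measured as metabolically active cells via CellTiter-Glo luminescence following 48 hours of compound exposure, 11-point dilutions in confirmatory testing. 500-1,000 cells/well plated 5 hours before dosing; controls were DMSO and 2.3 µM bortezomib.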

[10] = qHTS of pediatric cancer cell lines to identify multiple opportunities for drug repurposing: Confirmatory screen for NB-EBc1 cells (AID 1347115);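 also: cells exposed to compound for 48 h before the viability read; nearly all actives have a fitted effect of over 45% in size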; also: potency is read from the fitted curve at half-maximal effect
In short: as §1

[11] = qHTS of pediatric cancer cell lines to identify multiple opportunities for drug repurposing: Confirmatory screen for SJ-GBM2 cells (AID 1347116); also: nearly all actives have a fitted effect of over 60% in size; also: potency is read from the fitted curve at half-maximal effect
In short: as §3

[12] = qHTS of pediatric cancer cell lines to identify multiple opportunities for drug repurposing: Confirmatory screen for TC32 cells (AID 1347118);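 also: potency is read from the fitted curve at half-maximal effect; cells exposed to compound for 48 h before the read; nearly all actives have a fitted effect of over 65% in size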
In short: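 Measured quantity: luminescence from CellTiter-Glo, reflecting metabolically active TC32 cells following 48 h of compound. Curves came straight from multi-point titrations, with 8 or 11 points in primary and 11 in confirmatory screening.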

[13] = qHTS of pediatric cancer cell lines to identify multiple opportunities for drug repurposing: Confirmatory screen for U-2 OS cells (AID 1347122); also: nearly all actives have a fitted effect of over 65% in size; also: potency is read from the fitted curve at half-maximal effect
In short: as §1

[14] = qHTS of pediatric cancer cell lines to identify multiple opportunities for drug repurposing: Confirmatory screen for Rh41 cells (AID 1347123);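 also: 48 h compound exposure; nearly all actives have a fitted effect of over 60% in size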; also: potency is read from the fitted curve at half-maximal effect
In short: as §1

[15] = qHTS of pediatric cancer cell lines to identify multiple opportunities for drug repurposing: Primary screen for LAN-5 cells (AID 1347100); also: potency is read from the fitted curve at half-maximal effect
In short: as §1

[16] = qHTS of pediatric cancer cell lines to identify multiple opportunities for drug repurposing: Primary screen for OHS-50 cells (AID 1347103); also: nearly all actives have a fitted effect of over 40% in size; also: potency is read from the fitted curve at half-maximal effect
In short: as §1

[17] = qHTS of pediatric cancer cell lines to identify multiple opportunities for drug repurposing: Primary screen for BT-12 cells (AID 1347101); also: nearly all actives have a fitted effect of over 25% in size; also: potency is read from the fitted curve at half-maximal effect
In short: as §1

[18] = qHTS of pediatric cancer cell lines to identify multiple opportunities for drug repurposing: Confirmatory screen for BT-12 cells (AID 1347112); also: nearly all actives have a fitted effect of over 55% in size; also: potency is read from the fitted curve at half-maximal effect
In short: as §1

[19] = qHTS of pediatric cancer cell lines to identify multiple opportunities for drug repurposing: Confirmatory screen for BT-37 cells (AID 1347117); also: nearly all actives have a fitted effect of over 55% in size; also: potency is read from the fitted curve at half-maximal effect
In short: as §1

[20] = qHTS of pediatric cancer cell lines to identify multiple opportunities for drug repurposing: Confirmatory screen for NB1643 cells (AID 1347109); also: nearly all actives have a fitted effect of over 45% in size; also: potency is read from the fitted curve at half-maximal effect
In short: as §1

Measured: Potency

O=C(NCC1CCCCN1)c1cc(OCC(F)(F)F)ccc1OCC(F)(F)F (stereo not given)
active: [7] 1.31 µM | [8] 7.37 µM | [12] 5.22 µM
not listed: [15] | [16] | [17] | [18] | [19] | [20]
inactive: all other assays above

O=c1cc(N2CCOCC2)oc2c(-c3ccccc3)cccc12
inactive: [15] | [4]
active: [16] 2.73 µM

O=c1ccc2ccc(O)c(O)c2o1
inactive: [1] | [3] | [4] | [5]

Cc1ccc(C(=O)c2cc(O)c(O)c([N+](=O)[O-])c2)cc1
inactive: [1] | [2] | [3] | [5] | [6]

CCCCC(CC)COC(=O)C(C#N)=C(c1ccccc1)c1ccccc1 (stereo not given)
active: [16] 13.8 µM and 24.3 µM
inactive: [1] | [3] | [4] | [5]

CN(C)C(=O)[C@H](O)[C@H](Cc1ccccc1)NC(=O)c1cc2cc(Cl)ccc2[nH]1
inactive: [15] | [16] | [4]

CN1CCC(=C2c3ccccc3CCc3sccc32)CC1
active: [16] 12.3 µM
inactive: [15] | [3] | [4] | [5] | [6]

Clc1ccc(C(Cn2ccnc2)OCc2c(Cl)cccc2Cl)c(Cl)c1 (stereo not given)
inactive: [1] | [3] | [4] | [5] | [6]
active: [16] 19.5 µM and 24.3 µM

CCN(CC)CCOc1ccc(Cc2ccccc2)cc1
inactive: [1] | [3] | [4] | [5] | [6]

CC(C)c1nc(CN(C)C(=O)N[C@H](C(=O)N[C@@H](Cc2ccccc2)C[C@H](O)[C@H](Cc2ccccc2)NC(=O)OCc2cncs2)C(C)C)cs1
inactive: [17] | [2] | [4]

CCCc1cc(=O)[nH]c(=S)[nH]1
inactive: [1] | [16] | [2] | [3] | [4] | [5] | [6]

OC(CN1CCN(c2cccc(Cl)c2)CC1)C(c1ccccc1)c1ccccc1 (stereo not given)
inactive: [1] | [4] | [5] | [6]
active: [16] 24.3 µM

CCCOc1ccc2nc(NC(=O)OC)[nH]c2c1
active: [17] 123 nM and 30.6 nM | [16] 61.7 nM and 13.7 nM | [7] 1.17 µM | [8] 1.31 µM | [18] 4.14 µM | [9] 0.928 µM | [11] 1.47 µM | [19] 1.31 µM | [12] 0.928 µM | [13] 2.08 µM
inactive: [1] | [5]

CC1(C)CCC(C)(C)c2cc(NC(=O)c3ccc(C(=O)O)cc3)ccc21
inactive: [15] | [1] | [2] | [3] | [5] | [6]

Clc1ccc(C(Cn2ccnc2)OCc2ccc(Sc3ccccc3)cc2)c(Cl)c1 (stereo not given)
inactive: [1] | [16] | [3] | [4] | [5] | [6] | [11]
active: [7] 1.17 µM | [8] 18.5 µM | [18] 29.3 µM | [9] 18.5 µM | [19] 26.1 µM | [12] 10.4 µM | [13] 18.5 µM

CN(c1nccc(=O)[nH]1)C1CCN(c2nc3ccccc3n2Cc2ccc(F)cc2)CC1
inactive: [17] | [1] | [2] | [3] | [4] | [5] | [6]

O=C1c2ccccc2-c2n[nH]c3cccc1c23
inactive: [3] | [4]
active: [15] 1.66 µM | [16] 21.7 µM

CN(C)c1ccc(O)c2c1C[C@H]1C[C@H]3[C@H](N(C)C)C(=O)C(C(N)=O)=C(O)[C@@]3(O)C(=O)C1=C2O
active: [12] 5.85 µM
not listed: [8] | [9] | [15] | [17]
inactive: all other assays above

Oc1ccc(-c2nc(-c3ccc(F)cc3)c(-c3ccncc3)[nH]2)cc1
inactive: [17] | [4] | [9] | [13]
active: [2] 29.6 µM | [6] 16.6 µM | [20] 0.928 µM | [7] 1.17 µM | [8] 1.17 µM | [18] 11.7 µM | [10] 5.22 µM | [11] 2.33 µM | [19] 0.737 µM | [12] 0.737 µM | [14] 1.47 µM

NCCCCNCCCN
active: [6] 23.5 µM
inactive: [17] | [1] | [16] | [2] | [3] | [5]

COC1=C(OC)C(=O)C(CCCCCCCCCCO)=C(C)C1=O
inactive: [3] | [5] | [6]

Cc1cc(C2CCCCC2)n(O)c(=O)c1
inactive: [11]
active: [15] 7.43 µM | [16] 3.09 µM and 4.32 µM | [2] 7.5 µM and 18.7 µM | [3] 13.3 µM and 23.5 µM | [20] 14.7 µM | [7] 11.7 µM | [8] 5.22 µM | [10] 16.5 µM | [19] 2.33 µM | [12] 4.65 µM

c1cnc2cc3c(cc2n1)C1CNCC3C1
not listed: [11] | [12] | [15]
inactive: all other assays above

CC(=O)O[C@H]1C(=O)[C@@]2(C)C([C@H](OC(=O)c3ccccc3)[C@]3(O)C[C@H](OC(=O)[C@H](O)[C@@H](NC(=O)c4ccccc4)c4ccccc4)C(C)=C1C3(C)C)[C@]1(OC(C)=O)CO[C@@H]1C[C@@H]2O (stereo not given in full)
active: [15] 0.001 µM | [16] 0.001 µM | [6] 0.0042 µM | [7] 0.0147 µM | [8] 0.0117 µM | [12] 0.0104 µM | [14] 0.0104 µM
inactive: [4]

CCCS(=O)c1ccc2nc(NC(=O)OC)[nH]c2c1 (stereo not given)
active: [15] 16.8 µM | [16] 27.3 µM | [3] 13.3 µM and 18.7 µM

Cn1c(NCCN(CCO)CCCc2ccc([N+](=O)[O-])cc2)cc(=O)n(C)c1=O
inactive: [1] | [3] | [4] | [5] | [6]

O=C1NC(=O)C(c2ccccc2[N+](=O)[O-])=C1Nc1ccc(O)c(Cl)c1
inactive: [17] | [1] | [16] | [2] | [4] | [5] | [6]

Cc1cccc(C)c1OCC(=O)N[C@@H](Cc1ccccc1)[C@@H](O)C[C@H](Cc1ccccc1)NC(=O)[C@H](C(C)C)N1CCCNC1=O
active: [16] 27.3 µM
inactive: [1] | [3] | [4] | [5]

Nc1nc(N)c(N=O)c(OCC2CCCCC2)n1
inactive: [5]
active: [1] 18.7 µM | [16] 15.3 µM | [3] 11.8 µM

O=C1CCc2ccc(OCCCCN3CCN(c4cccc(Cl)c4Cl)CC3)cc2N1
active: [16] 6.92 µM and 24.3 µM
inactive: [1] | [2] | [3] | [4] | [5] | [6]

CCc1nc(N)nc(N)c1-c1ccc(Cl)cc1
active: [17] 8.71 µM and 10.9 µM | [2] 10.6 µM and 18.7 µM | [7] 0.329 µM | [8] 1.31 µM | [19] 5.22 µM | [12] 2.93 µM | [14] 10.4 µM
inactive: [1] | [5] | [6]

Cc1c(OCC(F)(F)F)ccnc1CS(=O)c1nc2ccccc2[nH]1 (stereo not given)
inactive: [15] | [1] | [2] | [3] | [5] | [6]

Cc1c(C(=O)NN2CCCCC2)nn(-c2ccc(Cl)cc2Cl)c1-c1ccc(Cl)cc1
inactive: [4] | [5] | [6] | [11]
active: [15] 3.72 µM | [16] 4.85 µM | [2] 18.7 µM | [7] 20.8 µM | [8] 7.37 µM | [9] 23.3 µM | [12] 23.3 µM | [13] 16.5 µM | [14] 18.5 µM

COc1cc(Nc2c(C#N)cnc3cc(OCCCN4CCN(C)CC4)c(OC)cc23)c(Cl)cc1Cl
inactive: [4]
active: [17] 27.6 µM | [16] 19.5 µM and 2.17 µM | [2] 15 µM and 14.8 µM
